Hit rate of the full screen: of about 290,000 compounds, about 3,000 (1%) were called active. This is one part of a sample in which actives are shown more often than they occur. A number with no mark means an inactive call. Rule as the data show it: active = inhibition mostly above about 36% (no sharp cut-off); inactive = mostly below about 34%.

The test can be described thus: inhibition of NOD1-driven NF-kB reporter – cell-based, luminescence, uHTS, primary screen (AID 1578).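 Also: HEK-293T reporter cells stimulated with the NOD1 agonist gamma-tri-DAP.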 The following applies: NOD1-driven NF-kB luciferase reporter cells, at 4 µM, stronger effect = higher value.
Consider `CCN(CC)c1ccc(/C=N/NC(=O)Nc2ccccc2)cc1`, for which the inhibition was -54%.

Take `Cc1ccnc(NS(=O)(=O)c2ccc(NC(=O)c3cc(=O)c4ccccc4o3)cc2)n1`: the inhibition was -0.9%.

With `CC(C)C[C@H](NC(=O)OC(C)(C)C)c1n[nH]c(=S)n1N`, the inhibition is -16.1%.

Take `CC(=O)NC(Cc1ccc(C)cc1)C(=O)NC1CCN(C(=O)c2ccc([N+](=O)[O-])cc2)CC1` (stereo not drawn): the inhibition is -4.9%.

For the compound `N#CC1=C(S)N(c2ccc(F)cc2)C(c2ccco2)NC1=O` (stereo not drawn), the inhibition was -47.2%.

`Cn1c(=O)c2c(nc(N/N=C/c3ccc(OC(=O)c4ccco4)cc3)n2Cc2ccc(F)cc2)n(C)c1=O`: the inhibition was 33.2%.

For the compound `O=C(C#Cc1ccccc1)c1ccco1`, the inhibition is 72.9% (active).

On to `CCn1c(SCC(=O)N/N=C/c2ccccc2OCC(=O)O)nnc1-c1ccc(C)cc1`, for which the inhibition is 2.1%.

As for `c1ccc(CCn2cnc3ccccc32)cc1`, the inhibition was -43.2%.

Regarding `OCCN1CCN(c2cc(C(F)(F)F)nc3ccccc23)CC1`, the inhibition was -6.8%.

Take `CCOC(=O)N1CCc2c(sc(NC(=O)c3ccc(Cl)s3)c2C(N)=O)C1`: the inhibition was 85.3% (active).

With `Cc1ccc(NC(=O)CCN2CCN(C)CC2)cc1`, the inhibition was 24.4%.

As for `CCOc1ccc(NC(=O)COC(=O)Cc2ccc(S(=O)(=O)N3CCOCC3)s2)cc1`, the inhibition is 5.1%.

In the case of `COc1cccc(CN2CCNC(=O)C2CC(=O)N2CCCCO2)c1OC` (stereo not drawn), the inhibition was -10.5%.

As to `Cc1ccc(OCCNC(=O)c2ccc3c(c2)OCO3)cc1`, the inhibition is -63.7%.

With `O=C(O)c1ccc(/C=C2\CCCc3c2nc2ccccc2c3C(=O)O)cc1`, the inhibition is -24%.

With `O=[N+]([O-])c1ccc(NCc2ccc3c(c2)OCO3)cc1`, the inhibition is 88.5% (active).

With `CC(C)(C)c1ccc(C(=O)OC/C(O)=C(\C#N)c2nc3ccccc3s2)cc1`, the inhibition was 92% (active).

Consider `CCN(CC)S(=O)(=O)c1ccc(Cl)c(NC(=O)COC(=O)c2ccc(O)cc2)c1`, for which the inhibition was 21.8%.

`Cc1ccc(S(=O)(=O)/N=C(\CN2CCCCC2)N2CCOCC2)cc1`: the inhibition is 10.8%.

Turning to `Nc1cccnc1S(=O)(=O)c1ccccc1`, the inhibition is -2.3%.

Take `CCNC(=S)N/N=C/c1cn(Cc2ccc(F)cc2)c2ccccc12`: the inhibition was 10.8%.

With `COc1ccc(NC(=O)CSc2nnc(Cc3cccn3C)n2-c2ccc(OC)cc2)cc1`, the inhibition is 0.1%.

As to `CCOC(=O)C1CCCN(C(=O)CCn2nnnc2CN2CCOCC2)C1` (stereo not drawn), the inhibition is -14.8%.

With `O=C(Nc1ccccc1)c1cc2ccccc2c(=O)s1`, the inhibition was 63.7% (active).

In the case of `CCN1/C(=C/C(C)=O)Sc2ccc(OC)cc21`, the inhibition was 53% (active).

Take `COc1cc2ncnc(Nc3cccc(Cl)c3)c2cc1OC`: the inhibition was 45.3% (active).

For the compound `COc1ccc(O)c(C2(O)C(=O)c3ccccc3C2=O)c1`, the inhibition is 0.1%.

As for `CCN(CC)S(=O)(=O)c1ccc2c(c1)[nH]c(=S)n2CC`, the inhibition was -41.3%.

As for `CC(C)Cn1c(N)c(C(=O)COC(=O)Cc2cccs2)c(=O)n(C)c1=O`, the inhibition was -8.8%.

With `Cc1nonc1NC(=O)CSc1ccccn1`, the inhibition is 4%.

On to `CC1CCc2sc3ncnc(N4CCN(C)CC4)c3c2C1` (stereo not drawn), for which the inhibition is 13.5%.

Regarding `COc1cc(OC)cc(C(=O)N[C@H](C(=O)OCC(=O)Nc2ccc(F)c(F)c2)C(C)C)c1`, the inhibition is -11.6%.

In the case of `Oc1ccc2oc3c(c2c1/C=N/n1cnnc1)CCCC3`, the inhibition is 59.5% (active).

With `C/C(=N/Nc1ncc(C(F)(F)F)cc1Cl)c1ccncc1`, the inhibition is -9%.

Take `CC(=O)NNC(=O)c1ccncc1`: the inhibition was -26.4%.

For `Cc1cc(N2CCC(C(N)=O)CC2)nc(-c2ccccc2)n1`, the inhibition was 2%.

Consider `CC(Cl)C(=O)c1ccc2c(c1)CCN2C(=O)C1CC1` (stereo not drawn), for which the inhibition was 43.8%.

For `O=C(Oc1cccc2cccnc12)c1cccc([N+](=O)[O-])c1`, the inhibition is -8.5%.

In the case of `CN(C)CCC1Sc2ccccc2Oc2ccccc21` (stereo not drawn), the inhibition is -13.4%.

As to `O=C(Nc1nc2ccccc2[nH]1)c1cc2ccccc2o1`, the inhibition is 73.5% (active).

`O=C(Cn1c(C(F)(F)F)nc2ccccc21)N1CCCC1`: the inhibition was -9.5%.

As to `Cc1noc2ncnc(N3CCCC3)c12`, the inhibition is -13.8%.

As for `CCCCNC(=O)CCC(=O)Nc1ccc2nc(N3CCCCC3)cc(C)c2c1`, the inhibition was -15.4%.

Turning to `Cc1cc(N2CCN(C)CC2)nc2ccc(NC(=O)CCC(=O)NCCC(C)C)cc12`, the inhibition is -10.6%.

Regarding `Cc1ccc2nc(CNC(=O)C3CCC(=O)N(Cc4ccccc4F)C3)cn2c1` (stereo not drawn), the inhibition was -21.3%.

Regarding `O=C(Cc1cccs1)NCCSc1c(-c2ccc(Cl)cc2)[nH]c2ccccc12`, the inhibition was 30.7%.

For the compound `CCOc1ccc(NC(=O)CCNC(=O)Cn2ccc3ccccc3c2=O)cc1`, the inhibition was -20.7%.

With `Cc1ccccc1NC(=O)C1CCC(=O)N1` (stereo not drawn), the inhibition was 96.7% (active).

On to `C/C=C/Cn1c(SCc2ccccc2)nc2c1c(=O)[nH]c(=O)n2C`, for which the inhibition is 35%.

As for `COc1ccc(C(=O)Nn2c(SCC(=O)NCc3ccco3)nc3ccccc3c2=O)cc1`, the inhibition is -0.3%.

In the case of `Cc1cc(=O)[nH]c(N/N=C/c2cn(CCC#N)nc2-c2ccccc2)n1`, the inhibition is -41.6%.

On to `COC(=O)Cn1c(=O)c(C(=O)CCl)c(N)n(Cc2ccccc2)c1=O`, for which the inhibition is 69.8% (active).

In the case of `O=C(c1ccc(F)cc1)N1CCN(c2ccc([N+](=O)[O-])c(N3CCOCC3)c2)CC1`, the inhibition was -17.8%.

For `Cc1cccc(C)c1NC(=O)NC1(C(=O)N2CCN3CCCC3C2)CCCCC1` (stereo not drawn), the inhibition was -19.2%.

For `CCOC(=O)CC1C(=O)NCCN1c1nc2c(C)cccn2c(=O)c1/C=C1\SC(=S)N(CC(C)C)C1=O` (stereo not drawn), the inhibition is 32% (active).

Regarding `Cc1cc2c3c(c1)C(C)(c1ccccc1)CC(C)(C)N3C(=O)C21C(C#N)=C(N)OC2=C1C(=O)CC(C)(C)C2` (stereo not drawn), the inhibition is 77.1% (active).

`COc1cc(SC)ccc1C(=O)Nc1nc(C)cs1`: the inhibition was 91.9% (active).

`Cc1c(CCOC(=O)c2cc([N+](=O)[O-])cc([N+](=O)[O-])c2)sc[n+]1CC(=O)c1ccc(Br)cc1`: the inhibition is 49.3% (active).

For `O=C(/C=C/c1ccccc1)NCc1cccnc1`, the inhibition is -46%.

In the case of `c1ccc(Nc2ccnc(Nc3ccccc3)n2)cc1`, the inhibition is 8.8%.

Consider `COc1ccc(NS(=O)(=O)c2cccc(C(=O)OCC(=O)NC3CC3)c2)cc1`, for which the inhibition was 7.3%.

On to `CC(C)Cc1ccc(CN2CCC(n3nccc3NC(=O)C3CCCC3)CC2)cc1`, for which the inhibition is -7.7%.

In the case of `CC(C)(C)CC(=O)Nc1cc(S(=O)(=O)N2CCCCCC2)ccc1Cl`, the inhibition is -3.6%.

Consider `CCOc1ccc(NC(=O)C2CC(=O)N(C)C(=Nc3ccc4c(c3)OCO4)S2)cc1` (stereo not drawn), for which the inhibition was -34.5%.

For `CCN(CC)CCNC(=O)c1cn(CC)c2ccc(S(=O)(=O)N(C)C)cc2c1=O`, the inhibition is -4.5%.

In the case of `O=C(CCC(=O)N(c1cccc(F)c1)C(C(=O)NC1CCCC1)c1ccncc1)Nc1cccnc1` (stereo not drawn), the inhibition was -42.2%.

As for `O=C(O)CCCCCN1C(=O)C2CCCCC2C1=O` (stereo not drawn), the inhibition is -26.7%.

For the compound `Cc1c(C(=O)O)[nH]c2c1C(=O)CC(c1ccccc1)C2` (stereo not drawn), the inhibition is -0.4%.

In the case of `O=C(CSc1nnc(NC2CCCCC2)s1)Nc1ccc2c(c1)C(=O)c1ccccc1C2=O`, the inhibition is -43.3%.

As to `COc1ccc(N2CCN(C(=O)c3cc(=O)c4cc(C)c(C)cc4o3)CC2)cc1`, the inhibition was -10.3%.

Take `CCCCCCCCCC[n+]1cccc2c3ccccc3ccc21`: the inhibition was 64.2% (active).

As for `CC(C)(C)Nc1c([N+](=O)[O-])c(=O)sc2ccccc12`, the inhibition was -30.9%.

For the compound `Cc1cccc(C(=O)C2CCN(S(=O)(=O)c3cccc(C(=O)O)c3)CC2)c1`, the inhibition is 12.2%.

As to `COc1ccc(C(=O)NNC2=Nc3cccc4cccc2c34)cc1`, the inhibition was 11.1%.

Take `O=C(Nc1ccccc1NC(=O)c1ccc(F)cc1)c1ccc(F)cc1`: the inhibition is 5.1%.

On to `CCOc1ccc(C(C)NC(=S)NCc2ccc(F)cc2)cc1` (stereo not drawn), for which the inhibition was 8.6%.

Take `COC(=O)/C(N=Nc1cccc(C(F)(F)F)c1)=C(\C)O`: the inhibition is 1.3%.

`CCn1c(C)cc(/C=C2\NC(=O)N(CC(=O)Nc3cccc(C)c3)C2=O)c1C`: the inhibition was 9.5%.

Turning to `Cc1cccc(-n2c(C)cc(C(=O)NC3CCCCC3)c2C)c1`, the inhibition is -17.7%.

In the case of `CN(C)C(=O)c1ccc(NS(=O)(=O)c2ccc3c(c2)OCCO3)cc1`, the inhibition was -34.8%.

Turning to `COCCN(C(=O)C(=O)NC1CCCC1)C(C(=O)NC1CCCC1)c1ccccc1F` (stereo not drawn), the inhibition is -25.2%.

Regarding `CC(C)N(C(=O)CSc1nnc(NC(=O)C2CCC2)s1)C(C)C`, the inhibition is -7.8%.

With `CCCc1nc(SCC(=O)N2CCN(c3ccccc3)CC2)c2c(=O)n(C)c(=O)n(C)c2n1`, the inhibition was 9%.

With `CN1CCCN(C(=O)c2ccc(Cl)s2)CC1`, the inhibition was -15%.

With `CC(C(=O)N(C1CC1)C1(C(=O)Nc2ccccc2)CCCC1)N1C(=O)c2ccccc2C1=O` (stereo not drawn), the inhibition is 7.8%.

In the case of `COc1cccc(CC(NC(C)=O)C(=O)NC2CCN(c3c4c(nc5ncnn35)CCC4)CC2)c1OC` (stereo not drawn), the inhibition was -26.4%.

With `Cn1c(N)c(C(=O)COC(=O)c2ccc(Cl)c(S(=O)(=O)N3CCCC3)c2)c(=O)n(C)c1=O`, the inhibition was 14.5%.

`Cc1cc(N)c2ccccc2n1`: the inhibition is -45.9%.

In the case of `Cc1cccc(CS(=O)(=O)c2ncc(Cl)c(C(=O)NCc3ccccc3)n2)c1`, the inhibition is 34.5%.

Regarding `C=CCOc1c(Br)cc(/C=C2\SC(=Nc3ccccc3)NC2=O)cc1OC`, the inhibition is -29.6%.

Regarding `CCc1nc(C(N)=O)c2[nH]c(=O)n(-c3ccccc3F)c2n1`, the inhibition was -17%.

As for `COc1ccc(NS(=O)(=O)c2ccc3oc4ccccc4c3c2)cn1`, the inhibition is 56.6%.

As for `Cc1ccc(N(NC(=O)C(O)(c2ccccc2)c2ccccc2)C(=O)CCl)cc1`, the inhibition was 87.3% (active).

As for `COc1ccc2cc(C(N)=O)c(=Nc3ccccc3)oc2c1`, the inhibition was 34.9%.

Regarding `Cc1cc(C)c(NC(=O)c2ccc3c(c2)C(=O)N(Cc2cccnc2)C3=O)c(C)c1`, the inhibition is -0.6%.

For `Cn1c(N)c(C(=O)CCl)c(=O)n(Cc2ccccc2)c1=O`, the inhibition was 43.7%.

On to `O=C(Nc1cccnc1Cl)c1ccc2c(Cl)c3c(nc2c1)CCC3`, for which the inhibition is -39.9%.

Source of the values: PubChem BioAssay AID1578 (Sanford-Burnham Center for Chemical Genomics, 2009).
